PubChem BioAssay AID1851 (National Center for Advancing Translational Sciences (NCATS), 2009)
Out of some 16,000 compounds screened, about 5,100 (32%) were called active. Inconclusive results (about 25%) are left out. The list shows a part of the results. Values without a mark were called inactive. The call rests on the fitted dose curve; in most records, active means well fitted curve in the direction sought with a large enough effect; inconclusive means small, poorly fitted or top-dose-only effect, or effect the other way; inactive means no such curve, though single readings can be large or run the other way.
On the % scale 0 is the no-effect control and ±100 the full control effect.

Each compound was assayed against Cytochrome P450 3A4 (Homo sapiens) (UniProt P08684) (assay: Cytochrome panel assay with activity outcomes). Details: recombinant CYP, pro-luciferin dealkylation, luminescence, p450-cyp3a4; series mostly up to 57.1 µM; activity, negative = inhibition: at the top concentration.
Sequence of Cytochrome P450 3A4 (Homo sapiens) (P08684 whole entry, looked up): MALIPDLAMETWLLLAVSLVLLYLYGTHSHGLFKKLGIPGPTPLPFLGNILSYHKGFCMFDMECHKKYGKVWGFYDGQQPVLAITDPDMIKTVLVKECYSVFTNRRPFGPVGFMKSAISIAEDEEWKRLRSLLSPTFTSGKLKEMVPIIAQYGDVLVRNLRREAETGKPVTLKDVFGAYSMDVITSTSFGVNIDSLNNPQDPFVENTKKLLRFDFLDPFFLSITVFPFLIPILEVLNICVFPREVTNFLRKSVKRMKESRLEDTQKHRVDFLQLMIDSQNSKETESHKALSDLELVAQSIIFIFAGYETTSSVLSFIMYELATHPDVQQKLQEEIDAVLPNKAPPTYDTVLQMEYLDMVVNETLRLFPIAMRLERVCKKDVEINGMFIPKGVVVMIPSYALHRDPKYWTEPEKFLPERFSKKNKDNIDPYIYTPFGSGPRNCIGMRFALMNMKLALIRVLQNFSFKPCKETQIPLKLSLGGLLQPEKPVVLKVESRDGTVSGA
With Nc1nc(N)c(N=Nc2ccc([As](=O)(O)O)cc2)c(=O)[nH]1 the activity, negative = inhibition was 8.58% [at 11.4 µM]. In the case of O=C(O)[C@H]1C[C@@H]1[C@H](NP(=O)(c1ccccc1)c1ccccc1)c1ccccc1, the “activity, negative = inhibition” value is reported as -25.2%. For CCCc1cc2c(n1Cc1ccc(C)cc1)C(C)C1CN(C(=O)c3ccccc3)C(C)(C(=O)OC)C21 (configuration not stated), the AC50 was 3.16 µM (active). For CC(=O)NBr, the “activity, negative = inhibition” value was -3.28%. CCCN1CCC[C@H](c2cccc(O)c2)C1 was tested, and the activity, negative = inhibition was “inactive”. For CC(=O)OC1N=C(c2ccccc2)c2cc(Br)ccc2N(C)C1=O (configuration not stated), the “activity, negative = inhibition” value was -28.2%. With OCc1cnc[nH]1 the “activity, negative = inhibition” value was -11.1%. With COC1=C[C@H]2C3=C([C@H]2C1=O)[C@H](NC(C)=O)CCc1cc(OC)c(OC)c(OC)c13 the activity, negative = inhibition was “inactive”. With CC1=NN(c2ccccc2)C(=O)[C@@H]1N=Nc1ccc([As](=O)(O)O)c(O)c1 the “activity, negative = inhibition” value was -5.79% [at 11.4 µM]. With CCn1c(O)c(C(c2ccccn2)c2c(O)n(CC)c(=S)[nH]c2=O)c(=O)[nH]c1=S the “activity, negative = inhibition” value was -18.3%. CCSc1nnc(C(N)Cc2ccccc2)o1 (configuration not stated) was tested, and the AC50 was 11.2 µM (active). CNCCc1cnc[nH]1 was tested, and the “activity, negative = inhibition” value was -27.6%. For COc1ccc(CNC(=O)/C=C\c2ccc3[nH]cc(CCN(C)C)c3c2)cc1, the AC50 was 15.8 µM (active). With COc1ccc(C[C@@H]2NC[C@H](O)[C@@H]2OC(C)=O)cc1 the “activity, negative = inhibition” value was -16.7% [at 25.6 µM]. C[C@@]12CC[C@H](O)C[C@@H]1CC[C@H]1[C@@H]2C[C@@H](O)[C@]2(C)[C@@H](C3=CC(=O)OC3)CC[C@]12O was tested, and the “activity, negative = inhibition” value was 2.53% [at 25.6 µM]. For CC[C@]1(c2cccc(O)c2)CCCCN(C)C1, the activity, negative = inhibition was -9.23% [at 25.6 µM]. With NCCc1ccc(S(=O)(=O)O)cc1[N+](=O)[O-] the activity, negative = inhibition was -7.4% [at 11.4 µM]. With CO[C@@H](C)[C@](O)(C(=O)OCC1=CCN2CC[C@@H](O)[C@H]12)C(C)C the activity, negative = inhibition was -1.31% [at 25.6 µM]. For C=C(CC1(C(C)NP(=O)(c2ccccc2)c2ccccc2)CC1)c1ccccc1 (configuration not stated), the AC50 was 3.98 µM (active). Work on CS(=O)(=O)O[C@H]1CN2CCC1CC2 yielded an activity, negative = inhibition of -6.57% [at 11.4 µM]. With CN(C)CCCc1c[nH]c2ccccc12 the “activity, negative = inhibition” value was -0.0212% [at 11.4 µM]. CC(N)Cc1ccccc1Sc1ccc(O)cc1 (configuration not stated) gave an activity, negative = inhibition of 13.2% [at 2.29 µM]. In the case of Cc1ccc(C2CC(=O)C(C=NCCN3CCN(C(=O)Cc4ccccc4)CC3)=C(O)C2)cc1 (configuration not stated), the AC50 is reported as 3.16 µM (active). For CC(C)(O)/C=C\C(=O)[C@](C)(O)[C@H]1[C@H](O)C[C@]2(C)[C@@H]3CC=C4[C@@H](C=C(O)C(=O)C4(C)C)[C@]3(C)C(=O)C[C@@]12C, the AC50 was 0.398 µM (active). COc1ccc2[nH]c3c(c2c1)CCNC3 was tested, and the “activity, negative = inhibition” value was -20.9%. For Cc1c2ccncc2c(C)c2c1[nH]c1ccccc12, the AC50 was 0.158 µM (active). For O[C@@H]1[C@H](O)[C@H]2[C@@H](O)CCN2C[C@@H]1O, the “activity, negative = inhibition” value was -12.5%. With O=C(CN1CCCCC1)Nc1ccc(Br)cc1C(=O)c1ccccc1Cl the activity, negative = inhibition was -0.765% [at 2.29 µM]. CC(=O)OCC(=O)[C@@H]1CC[C@H]2[C@H]3CC[C@H]4C[C@@H](O)CC[C@]4(C)[C@@H]3C(=O)C[C@@]12C gave an activity, negative = inhibition of -27.9% [at 25.6 µM]. In the case of O=C1NC(=S)NC(=O)C1=Cc1cccc2cc3ccccc3cc12, the “activity, negative = inhibition” value is reported as -17.5% [at 11.4 µM]. Work on O=C(O)Cc1ccc([N+](=O)[O-])cc1[N+](=O)[O-] yielded an activity, negative = inhibition of -8.12% [at 11.4 µM]. Compound Cc1ccc(C(=O)C2C(=O)c3ccccc3C2=O)cc1 has an activity, negative = inhibition of -18.3% [at 11.4 µM]. Compound Cc1c2cc[n+](CCN3CCCCC3)cc2c(C)c2c1[nH]c1ccc(O)cc12 has an activity, negative = inhibition of -14.8% [at 11.4 µM]. With c1ccc2c([C@@H]3CCN(CCN4CCOCC4)C3)c[nH]c2c1 the activity, negative = inhibition was -4.68% [at 11.4 µM]. CC(C)CCC[C@@H](C)[C@@H]1CC[C@@H]2[C@H]3CC[C@H]4C[C@@H](N)CC[C@@]4(C)[C@@H]3CC[C@]21C was tested, and the “activity, negative = inhibition” value was 0.227% [at 11.4 µM]. Work on O=C(CCN1CC2CCC(CC2)C1)c1cccs1 yielded an activity, negative = inhibition of -19.3% [at 11.4 µM]. With C(#CCN1CCCC1)CN1CCCC1 the activity, negative = inhibition was “inactive”. For CCCC[N+]1(C)[C@@H]2CC(OC(=O)[C@@H](CO)c3ccccc3)C[C@H]1[C@H]1O[C@H]12 (some centres not stated), the “activity, negative = inhibition” value was -9.71%. With CCCCCCCCCC[Si](C)(C)CCC(=O)N[C@@H](Cc1ccc(C)cc1)c1ccccc1 the “activity, negative = inhibition” value was -12.4%. With O=S(=O)(O)/C(=C\c1ccccc1)c1ccccc1 (tested in a mixture with another compound) the “activity, negative = inhibition” value was -11.7% [at 11.4 µM]. For O=P(O)(O)c1ccccc1 (tested in a mixture with another compound), the activity, negative = inhibition was -7.35% [at 11.4 µM]. C[N+]12CCC(CC1)[C@@H](OC(=O)C(O)(c1ccccc1)c1ccccc1)C2 gave an activity, negative = inhibition of -11.8% [at 25.6 µM].
